Bioassay records (PubChem BioAssay)
In the library only some 18% were active in any assay of this set; here they are far more common.
LDHA inh: qHTS assay for inhibitors of human lactate dehydrogenase; purified LDHA, NADH/diaphorase-resazurin fluorescence; stronger effect = lower value; L-lactate dehydrogenase A chain (Homo sapiens), P00338; AID 1347041, 2019; actives 0.15% (n = 480,000); activity change, % (values are at about 110 or 230 µM); in the data active = activity change below about -30%; inconclusive = mostly about -25% to -30%;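 also: plate controls were DMSO wells for no effect and wells without enzyme for full effect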
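Human LDH5 (2 nM) was incubated with 0.06 mM NADH and 0.2 mM pyruvate for 5 min at room temperature in Tris pH 7.4. Remaining NADH was coupled through diaphorase/resazurin, and resorufin fluorescence was read at 0 and 20 min.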
DT40 TDP1 no CPT: qHTS for Inhibitors of human tyrosyl-DNA phosphodiesterase 1 (TDP1): qHTS in cells in absence of CPT | DT40 Tdp1-/- hTDP1 cells, no CPT, ATP luminescence, 48 h | Potency, µM (top dose mostly 46.2 µM), for the others: at the highest dose activity change, negative = growth inhibition, hits mostly inhibitors | actives 15% (n = 420,000); also: potency is read from the fitted curve at half-maximal effect; nearly all actives have a fitted effect of over 55% in size
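Camptothecin absent (DMSO only). Human TDP1-complemented DT40 knockout cells, 400 cells/well, 37 °C for minimum 48 hr; ATP measured via CellTiter-Glo, 30 min dark incubation, luminescence.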
DT40 TDP1 CPT: qHTS for Inhibitors of human tyrosyl-DNA phosphodiesterase 1 (TDP1): qHTS in cells in presence of CPT | Potency, µM (titrated, usually from 46.2 µM), for the others: top-dose activity change, negative = growth inhibition, hits mostly inhibitors | chicken DT40 Tdp1-/-;hTDP1 cells + 20 nM CPT, ATP luminescence, 48 h | actives 12% (n = 420,000); also: potency is read from the fitted curve at half-maximal effect; nearly all actives have a fitted effect of over 55% in size
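Chicken DT40 Tdp1-/- cells stably complemented with human TDP1 were seeded at 400 cells/well in medium containing 20 nM camptothecin, exposed to pin-transferred compounds, and grown at 37 °C for at least 48 hr. Viability was read as ATP luminescence.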
RORgamma inh: qHTS for inhibitors of ROR gamma transcriptional activity | Potency, µM (top dose mostly 53.6 µM), without a hit: at the top dose activity change, negative = inhibition, actives largely listed as inhibitors | Drosophila S2 Gal4-RORgamma UAS-luciferase reporter, 20 h | actives 5.4% (n = 310,000) | Nuclear receptor ROR-gamma (Mus musculus), P51450; also: potency is read from the fitted curve at half-maximal effect; nearly all actives have a fitted effect of over 60% in size
Target sequence (P51450 whole entry, looked up, the tested form may be a part): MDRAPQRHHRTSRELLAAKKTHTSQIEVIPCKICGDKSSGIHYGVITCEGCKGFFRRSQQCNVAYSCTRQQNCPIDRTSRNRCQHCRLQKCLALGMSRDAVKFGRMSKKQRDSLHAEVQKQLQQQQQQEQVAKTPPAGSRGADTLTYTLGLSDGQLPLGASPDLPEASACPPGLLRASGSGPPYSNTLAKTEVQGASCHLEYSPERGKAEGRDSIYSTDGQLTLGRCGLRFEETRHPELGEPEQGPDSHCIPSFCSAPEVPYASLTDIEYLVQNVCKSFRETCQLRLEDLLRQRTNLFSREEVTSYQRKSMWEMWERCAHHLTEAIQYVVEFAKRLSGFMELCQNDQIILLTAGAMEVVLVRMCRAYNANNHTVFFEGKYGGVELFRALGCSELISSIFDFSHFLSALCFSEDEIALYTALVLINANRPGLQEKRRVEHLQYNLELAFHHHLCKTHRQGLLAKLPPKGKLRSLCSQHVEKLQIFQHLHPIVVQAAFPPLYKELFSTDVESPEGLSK
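Using a luciferase readout, inhibitors were identified by reduced reporter activity in Drosophila cells coexpressing a copper-inducible Gal4–ROR gamma fusion and UAS-driven Photinus luciferase, incubated 20 hr after 700 uM copper sulfate.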
IL-1B inflam inh: qHTS for Inhibitors of Inflammasome Signaling: IL-1-beta AlphaLISA Primary Screen; actives 4.7% (n = 360,000); THP-1 LPS/ATP IL-1B secretion, AlphaLISA, 16 h; stronger effect = lower value; activity change, % at 57.5 µM; in the data active = activity change below about -50%; inconclusive = mostly about -30% to -49%
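THP-1 cells pretreated 1 hr with compounds (up to 57.5 uM final), then stimulated with LPS (250 ng/mL final) plus ATP (1.25 mM final); secreted IL-1B measured by AlphaLISA after 16 hr, decreased signal indicating inhibition.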
VP16 counter: VP16 counterscreen qHTS for inhibitors of ROR gamma transcriptional activity; Drosophila S2 Gal4-VP16 UAS-luciferase, luminescence, 20 h; Potency, µM (doses to about 53.6 µM), for inactives: at the top dose activity, negative = inhibition, most hits filed as inhibitors; actives 3.5% (n = 310,000);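 also: Gal4-VP16 expression switched on by copper sulfate through the metallothionein promoter; potency is read from the fitted curve at half-maximal effect; nearly all actives have a fitted effect of over 50% in size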
* hit, by the source's call; ? = inconclusive; · = not tested or not shown; [ ] = dose if it differs, or a comment. Unless noted, calls follow the shape of the dose curve; as a rule, active = well fitted curve in the direction sought with a large enough effect; inconclusive = small, poorly fitted or top-dose-only effect, or another doubt; inactive = no such curve, though single readings can be large; an effect the other way counts as inactive or inconclusive. Unless noted, % is scaled to controls: 0 for no effect and ±100 for the full control effect.

SMILES	LDHA inh	DT40 TDP1 no CPT	DT40 TDP1 CPT	RORgamma inh	IL-1B inflam inh	VP16 counter
O=C(CC(Sc1ccc(Br)cc1)C(=O)O)c1ccc(F)cc1 (configuration not stated)	-5	4.6µM*	9.2µM*	?	-92*	?
CCOC(=O)C1CCN(C(=O)Cn2cnc3sc(C)c(S(=O)(=O)N4CCCCC4)c3c2=O)CC1	-2	3%	3%	33%	-11	-1%
O=C(c1cccc(S(=O)(=O)N2CCOCC2)c1)N(CCc1ccccc1)Cc1ccccc1	-4	?	?	·	-15	·
COc1ccc(N=CC2CCCCC2=O)c([N+](=O)[O-])c1 (configuration not stated)	-3	?	?	·	-85*	·
CCn1nc(C(=O)OCC(=O)Nc2ccc3c(c2)OC(F)(F)O3)c2ccccc2c1=O	-8	·	·	·	·	·
NC(=S)C(c1ccccc1)c1ncc(C(F)(F)F)cc1Cl (configuration not stated)	-8	7%	-10%	6.3µM*	-4	?
Cc1cc(NC(=O)N(Cc2ccco2)C2CC2)n(C)n1	-4	·	·	·	·	·
COc1ccc(N2CC(C(=O)N/N=C/c3ccc(C)cc3)CC2=O)cc1 (configuration not stated)	-7	1.6µM*	1.3µM*	-2%	57	0%
Cc1nc(SCC(=O)NCc2ccco2)nc(C)c1C	4	7%	7%	7.1µM*	14	-4%
CCc1ccc(-c2cn(C3CCCCC3)c(=S)[nH]2)cc1	-18	8.2µM*	?	0.71µM*	-68*	?
CC(C)c1ccc(OCC(=O)NC2=NCCS2)cc1	-8	?	-25%	14µM*	-18	-22%[10 µM]
CCc1ccc2[nH]c(O)c(N=NC3=NC(=O)CS3)c2c1	-13	1.8µM*	2.6µM*	-20%	37	11%
CC(C)c1ccc(C2NC(=O)NC3=C2CCc2ccccc23)cc1 (configuration not stated)	18	15µM*	13µM*	13%	-6	13%
O=Cc1cn[nH]c1-c1cccs1	5	·	·	·	·	·
COC(=O)C(Cc1ccc(O)cc1)NC(=O)NC12CC3CC(CC(C3)C1)C2 (configuration not stated)	3	?	-33%	9%	-63*	2%
CCOc1ccc2nc(SCC3CC3(Cl)Cl)[nH]c2c1 (configuration not stated)	-3	18µM*	?	8%	-62*	8%
CCN1C(=O)CC(c2ccccc2)N(C2CCCC2)c2nc(Nc3ccc(C(=O)NC4CCN(C)CC4)cc3OC)ncc21 (configuration not stated)	-1	?	?	·	-77*	·
CC1(C)Cc2ccccc2C(/C(C#N)=N/O)=N1	3	23µM*	15µM*	?	-18	-7%
Cn1c(=O)c2cc(NC(=O)Cc3cccc4ccccc34)ccc2n1-c1ccccc1	2	21µM*	16µM*	·	30	·
Cc1ccc2nc(CSc3nnc(N4CCCC4)n3-c3cccc(Cl)c3)cn2c1	4	·	·	·	·	·
CC(=O)Nc1ccc(C(=O)Nc2ccc(S(=O)(=O)N3CCCCC3)cc2)cc1	-8	-24%	-29%	9%	25	-1%
CCOC(=O)c1cnc2cc(-c3ccc(C(C)(C)C)cc3)nn2c1N	-1	?	?	-10%	22	10%
O=C(C1COc2cc(S(=O)(=O)NCc3ccc(Cl)cc3)ccc2O1)N1CCCCCC1 (configuration not stated)	2	·	·	·	·	·
Cc1ccc(-n2nnnc2C(Cl)c2nnnn2-c2ccc(C)cc2)cc1	1	8.2µM*	15µM*	11µM*	-59*	8.9µM*
COc1ccc(/C=N/n2cnc3c([nH]c4ccc(C)cc43)c2=O)cc1CN1CCCC1	-3	7.3µM*	5.2µM*	?	-102*	?
SMILES	LDHA inh	DT40 TDP1 no CPT	DT40 TDP1 CPT	RORgamma inh	IL-1B inflam inh	VP16 counter
COc1ccc2c(c1)NC(c1ccc(N(C)C)cc1)c1cccn1-2 (configuration not stated)	3	15µM*	?	13%	25	-2%
CCOc1ccc2c(C)c(-c3ccccc3)c(=O)oc2c1	4	·	·	·	·	·
CC(C)n1c(C2CC(=O)N(c3cccc(C(F)(F)F)c3)C2)nc2ccccc21 (configuration not stated)	-2	·	·	·	·	·
CN1C[C@@H]2C(c3ccccc3)C3(c4ccc(C#N)cc4)CC2(C3)[C@H]1c1ccccc1 (some centres not stated)	-7	?	?	15%	7	-4%
Cc1nc2c(c(C)nn2C(C)(C)C)c(C)c1CCC(=O)Nc1ccc(F)cc1	-1	-23%	?	·	·	·
c1ccc(-c2csc(Nc3cccnc3)n2)cc1	-3	?	-18%	-40%	?	7%
O=C(O)c1ccc(CSC(F)F)o1	-4	·	·	·	·	·
O=C(CCc1c[nH]c2ccccc12)Nc1ccccc1OCC(F)(F)F	8	·	·	·	·	·
Cc1ccc(C(=O)NCCN2CCC(n3c(=O)[nH]c4ccccc43)CC2)cc1	0	?	?	·	·	·
Cc1ccc(C(=O)Nc2c(NC3CCCC3)c3ccccc3oc2=O)cc1	-5	·	·	·	·	·
Cc1cc(NC(=O)C2CCCC2)nc2c1c(=O)oc1ccccc12	-5	18µM*	?	8%	18	-2%
Cc1ccc(C2=NC(C(F)(F)F)(C(F)(F)F)c3c(n(-c4ccccc4)c(=O)[nH]c3=O)N2)cc1	4	·	·	·	·	·
Cc1ccccc1Nc1nnc(SCC2CCCCO2)s1 (configuration not stated)	-7	18µM*	?	?	?	-2%
O=C(NCc1ccc(C(=O)N2CCCCC2)cc1)c1cc(=O)[nH]c2ccccc12	4	·	·	·	·	·
Cc1ccc(NS(=O)(=O)c2ccc3c(c2)n(C)c(=O)n3C)c(C)c1	-6	?	?	12%	-54*	4%
Cc1c(C(=O)N/N=C/c2ccc(-c3ccccc3[N+](=O)[O-])o2)sc(N)c1C#N	13	13µM*	16µM*	40%[10 µM]	52	-56%
